Data: PubChem BioAssay (Tox21)
“And” between values parts separate entries of the source, which are not always exact repeats. Identical values can stand only once. More than one record can exist for a structure, and the calls need not agree. The source made the active and inactive calls. Entries that show only a call come without a potency. Calls follow the shape of the dose curve; as a rule, active = well fitted curve in the direction sought with a large enough effect in the signal ratio in the repeat runs (not every such curve was filed as active); inconclusive = weak or mixed curves, or effect the other way; inactive = no such curve, though single readings can be large or run the other way; the % refers to the signal ratio.

target: Estrogen receptor (Homo sapiens) (UniProt P03372); experiment: qHTS assay to identify small molecule antagonists of the estrogen receptor alpha (ER-alpha) signaling pathway (AID 743069); conditions: HEK293 ER-alpha-UAS-bla, beta-lactamase ratio, antagonist mode; series mostly up to 69.4 µM; activity, negative = inhibition: at the top concentration
From the text: National Center for Advancing Translational Sciences [NCATS]
NIH Chemical Genomics Center [NCGC]
U.S. Environmental Protection Agency [EPA]
National Institutes of Environmental Health Sciences [NIEHS]
National Toxicology Program [NTP]
U.S. Food and Drug Administration [FDA]
Estrogen receptor (ER), a nuclear hormone receptor, plays an important role in development, metabolic homeostasis and reproduction. Two subtypes of ER, ER-alpha and ER-beta have similar expression patterns with some uniqueness in both types. Endocrine disrupting chemicals (EDCs) and their interactions with steroid hormone receptors like ER causes disruption of normal endocrine function. To identify the compounds that inhibit ER signaling, an ER-alpha-UAS-bla GripTiteTM cell line (Invitrogen, Carlsbad, CA, USA) containing a beta-lactamase reporter gene under the control of an Upstream Activator Sequence (UAS) stably integrated into HEK293 cells was used to screen the Tox21 10K compound library.
Tox21 Assay Protocol Summary:
ER-alpha-bla cells were cultured in assay medium containing 2% charcoal stripped FBS overnight in the culture flasks before the assay was performed. The cells were dispensed at 5,000 cells/5 uL of assay medium per well into black wall/clear-bottom 1536-well plates using a Multidrop Combi (ThermoFisher Scientific, Waltham, MA) dispenser. After the assay plates were incubated at a 37C and 5% CO2 for 4 hr, 23 nL of compounds dissolved in DMSO, positive controls or DMSO only was transferred to the assay plate by a Pintool station (Kalypsys, San Diego, CA), followed by addition of 1 uL of 17beta-estradiol in assay medium using a Flying Reagent Dispenser (Aurora Discovery, San Diego, CA). The plates were incubated at 37C and 5% CO2 for 18 hr. Then 1 uL of LiveBLAzerTM B/G FRET substrate was added using a Flying Reagent Dispenser, the plates were incubated at room temperature for 2 hours, and fluorescence intensity was measured by an Envision plate reader (PerkinElmer, Shelton, CT).
Potency is read from the fitted curve at half-maximal effect.

Sequence of Estrogen receptor (Homo sapiens) (P03372 whole entry, looked up): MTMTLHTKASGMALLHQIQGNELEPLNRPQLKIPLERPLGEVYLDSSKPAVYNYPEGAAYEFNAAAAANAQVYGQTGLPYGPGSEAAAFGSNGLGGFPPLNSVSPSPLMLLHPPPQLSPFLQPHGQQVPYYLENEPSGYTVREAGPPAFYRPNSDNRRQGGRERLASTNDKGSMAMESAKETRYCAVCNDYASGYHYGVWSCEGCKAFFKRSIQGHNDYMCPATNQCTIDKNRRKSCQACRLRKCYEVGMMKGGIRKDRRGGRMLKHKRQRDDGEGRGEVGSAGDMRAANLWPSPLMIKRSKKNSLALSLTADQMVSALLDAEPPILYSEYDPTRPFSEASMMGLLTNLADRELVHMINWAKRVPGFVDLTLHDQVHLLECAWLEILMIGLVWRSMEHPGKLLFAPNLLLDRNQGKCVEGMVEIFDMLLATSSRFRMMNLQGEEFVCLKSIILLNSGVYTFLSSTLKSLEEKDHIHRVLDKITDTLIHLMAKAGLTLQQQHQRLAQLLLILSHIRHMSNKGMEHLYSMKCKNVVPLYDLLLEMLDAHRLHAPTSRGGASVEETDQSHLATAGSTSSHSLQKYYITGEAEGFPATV

SMILES | Potency | activity, negative = inhibition
COc1ccccc1/C=C/C=O | inactive | 
O=C(Nc1ccc([N+](=O)[O-])cc1Cl)c1cc(Cl)ccc1O |  | -16.8% (inactive)
Nc1ccc(Cl)cc1Cl | inactive | 
O=Cc1ccccc1O |  | 3.88% (inactive)
Cn1cnc([N+](=O)[O-])c1Sc1ncnc2nc[nH]c12 | inactive | 
C=C(C)C1CC=C(C)CC1 (stereo not given) | inactive | 
O=S(=O)(O)c1ccc(O)cc1 | inactive | 
CCCCNS(=O)(=O)c1ccccc1 |  | -17.8% (inactive)
C[C@]12CCC(=O)C=C1CC[C@@H]1[C@@H]2C(=O)C[C@@]2(C)[C@H]1CC[C@]2(O)C(=O)CO |  | 18.4% (inactive)
Cc1[nH]c(=O)c(C#N)cc1-c1ccncc1 |  | 25.1% (inactive)
CC(C)OB(OC(C)C)OC(C)C | inactive | 
Cc1ccc(C)c(O)c1C | inactive | 
COc1ccc(OC)c(C(O)CNC(=O)CN)c1 (stereo not given) | inactive | 
COc1cccc2c1C(=O)c1c(O)c3c(c(O)c1C2=O)C[C@@](O)(C(=O)CO)C[C@@H]3O[C@H]1C[C@H](N)[C@H](O)[C@H](C)O1 | inactive and 6.01 µM [inconclusive] (active) and 3.46 µM [inconclusive] (active) | 
COC(=O)CCC(=O)OC | inactive | 
CC1=CC2C3CC(C=C3C)C2C1 (stereo not given) | inactive | 
Nc1ncnc2nc[nH]c12 | inactive | 
CN(C)CCC=C1c2ccccc2CCc2ccccc21 | 54.9 µM [inconclusive] (active) | 
COC(=O)C1=C(C)NC(C)=C(C(=O)OCCN(C)Cc2ccccc2)C1c1cccc([N+](=O)[O-])c1 (stereo not given) | 23.9 µM [inconclusive] (active) | 
CCCCOCCOCCOCCO | inactive | 

SMILES | Potency | activity, negative = inhibition
C=CC(C)(CCC=C(C)C)OC(C)=O (stereo not given) | inactive | 
O=[N+]([O-])c1ccc2c(c1)Cc1ccccc1-2 |  | -0.778% (inactive)
Cc1ccc2c(n1)Oc1ccc(C(C)C(=O)OCC(=O)N(C)C)cc1C2 (stereo not given) | inactive | 
O=C1OC2(c3cc(Br)c(O)c(Br)c3Oc3c2cc(Br)c(O)c3Br)c2c(Cl)c(Cl)c(Cl)c(Cl)c21 | inactive | 
CCCCCCCCCCCO | inactive | 
O=C(/C=C/C=C/c1ccc2c(c1)OCO2)N1CCCCC1 | inactive | 
Cc1c(C(N)=O)cc([N+](=O)[O-])cc1[N+](=O)[O-] | inactive | 
S=C(NC1CCCCC1)NC1CCCCC1 |  | -20.7% (inactive)
CC(C)OC=O | inactive | 
CCCCC(CC)COC(=O)c1ccc(N(C)C)cc1 (stereo not given) | inactive | 
CC(C)=CCCC(C)CCO (stereo not given) | inactive | 
Cc1cccc([N+](=O)[O-])c1C | inactive | 
Cc1cccc(N(C)C(=S)Oc2ccc3ccccc3c2)c1 |  | 3.73% [at 32.6 µM] (inactive)
c1ccc2c(c1)c1cccc3ccc4cccc2c4c31 |  | 10.3% (inactive)
C#C[C@]1(O)CC[C@H]2[C@@H]3CCC4=Cc5oncc5C[C@]4(C)[C@H]3CC[C@@]21C | 49 µM [inconclusive] (active) | 
O=C(/C=C/c1ccccc1)OCc1ccccc1 | inactive | 
CC(=O)CC/C=C(\C)CCC=C(C)C | inactive | 
OCCO | inactive | 
CCC(C)(O)CCCC(C)C (stereo not given) | inactive | 
OC1CCCCCCCCCCC1 | inactive | 
